Sampled rows, rich in hits. Any-hit rate of the full collection: about 3.5%.
MITF primary: blocks human microphthalmia-associated transcription factor; AlphaScreen MITF homodimerization, bead proximity signal; inhibition, % at 2.6 µM; 0.91% of 650,000 active; AID 1259374; in the data active = inhibition above about 50%;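 note: 0% = vehicle wells with protein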
FBW7 activator: activators of human E3 ligase FBW7; AlphaScreen FBW7–phospho-cyclin E peptide binding, activator screen; Q969H0; normalized activity (activation), % at 26.1 µM; 0.13% of 650,000 active; in the data active = normalized activity above about 1.9%;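 note: purified mutant Fbw7 with reduced substrate affinity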
Target sequence (Q969H0 whole entry, looked up): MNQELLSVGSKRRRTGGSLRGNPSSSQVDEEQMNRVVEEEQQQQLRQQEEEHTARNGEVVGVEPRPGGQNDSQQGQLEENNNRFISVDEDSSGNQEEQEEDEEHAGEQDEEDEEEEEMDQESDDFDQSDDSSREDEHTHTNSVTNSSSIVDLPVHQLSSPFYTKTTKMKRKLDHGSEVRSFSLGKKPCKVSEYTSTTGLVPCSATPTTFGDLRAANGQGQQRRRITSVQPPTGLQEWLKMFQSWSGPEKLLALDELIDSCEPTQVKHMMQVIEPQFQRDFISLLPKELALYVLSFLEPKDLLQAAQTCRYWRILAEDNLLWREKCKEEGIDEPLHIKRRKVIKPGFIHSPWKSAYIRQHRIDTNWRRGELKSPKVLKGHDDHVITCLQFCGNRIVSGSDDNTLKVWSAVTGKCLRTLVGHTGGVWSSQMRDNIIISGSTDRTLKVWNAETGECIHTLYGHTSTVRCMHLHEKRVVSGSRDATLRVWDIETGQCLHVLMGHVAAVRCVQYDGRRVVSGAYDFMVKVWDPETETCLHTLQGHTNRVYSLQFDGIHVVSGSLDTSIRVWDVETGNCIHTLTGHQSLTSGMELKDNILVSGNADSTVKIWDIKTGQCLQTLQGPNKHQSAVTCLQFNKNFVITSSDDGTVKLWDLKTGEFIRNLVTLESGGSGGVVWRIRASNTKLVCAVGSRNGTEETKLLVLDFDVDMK
GPR151 activ: human GPR151 activation; AID 1508602; activation, % at 11.2 µM; Q8TDV0; 1% of 650,000 active; PathHunter beta-arrestin GPR151 cells, luminescence; in the data active = activation above about 4.9%;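 note: 0% = median of compound wells and 100% = cells with positive control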
TEAD-YAP block: TEAD-YAP interaction inhibition. HEK-TIYL cells, TEAD-Gal4/YAP UAS-luciferase luminescence. inhibition, % at 9.12 µM. 1.4% of 640,000 active. AID 1259422; in the data active = inhibition above about 32%;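 note: 0% = median of test compound wells and 100% = reference inhibitor wells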
An asterisk follows results filed as active.

How did O=C(O)Cn1c2ccccc2c2ccccc21 do in these assays?
MITF primary: -9.2; FBW7 activator: -0.1; GPR151 activ: 0.2; TEAD-YAP block: -2.1

What do the screens show for `COC(=O)c1c(C)nc(C)c(C(=O)OC)c1-c1cccc([N+](=O)[O-])c1`?
MITF primary: 17.7; FBW7 activator: 0.1; GPR151 activ: 1.5; TEAD-YAP block: 5.7

Results for Cc1ccccc1NC(=O)/C(Cl)=C(\Cl)S(=O)(=O)C(C)C ?
MITF primary: -14.5; FBW7 activator: 0.2; GPR151 activ: -0.7; TEAD-YAP block: 51.8*

What do the screens show for `CC(C)C[C@H]1NC(=O)[C@@H]2C[C@H](NCc3cn(C)nc3-c3ccccc3)CN2C1=O`?
MITF primary: -7.8; FBW7 activator: 2.5*; GPR151 activ: -0.4; TEAD-YAP block: 0.0

What do the screens show for `CCOC(=O)c1c(NC(=S)NCCc2ccccc2)sc2c1CC(C)(C)OC2`?
MITF primary: 13.8; FBW7 activator: 0.1; GPR151 activ: -0.4; TEAD-YAP block: 0.2

What do the screens show for `CC1Cc2ccccc2N1C(=O)CNCCCN(C)C` (stereo unspecified)?
MITF primary: 9.4; FBW7 activator: 0.1; GPR151 activ: 0.1; TEAD-YAP block: 11.1

What do the screens show for `CC(C)[C@@H](CO)Nc1ccnc2c(-c3ccoc3)cnn12`?
MITF primary: -3.2; FBW7 activator: 0.1; GPR151 activ: 0.2; TEAD-YAP block: -3.3

Results for O=C1COc2ccc(C(=O)COC(=O)c3cc(O)c(O)c(O)c3)cc2N1 ?
MITF primary: 82.5*; FBW7 activator: 0.1; GPR151 activ: 2.4; TEAD-YAP block: 2.3

How did COc1ccc(NC(=O)COc2ccc(/C=N/NC(=S)NC(C)C)cc2OC)cc1 do in these assays?
MITF primary: 6.2; FBW7 activator: 0.0; GPR151 activ: -0.6; TEAD-YAP block: 33.0*

Results for CC(C)n1cnc2c(NCc3nc4ccccc4[nH]3)nc(NCc3cccnc3)nc21 ?
MITF primary: 18.1; FBW7 activator: -0.1; GPR151 activ: -2.2; TEAD-YAP block: 58.9*

How did Cc1sc2ncnc(NCCC3=CCCCC3)c2c1C do in these assays?
MITF primary: 1.7; FBW7 activator: 0.2; GPR151 activ: 0.3; TEAD-YAP block: 44.4*

What do the screens show for `Cc1cccc(OCCCC(=O)Nc2nc3ccccc3[nH]2)c1`?
MITF primary: 6.0; FBW7 activator: 0.5; GPR151 activ: 1.5; TEAD-YAP block: 70.8*

Results for COc1cccc(N2C[C@@H]3C[C@@H](c4cnn(-c5ccccc5)c4)N4CCC[C@@]34C2=O)c1 ?
MITF primary: -2.4; FBW7 activator: 0.0; GPR151 activ: 1.0; TEAD-YAP block: 36.9*

Results for O=C(CSc1nc(-c2ccccc2)ns1)N1CCCCCC1 ?
MITF primary: 8.8; FBW7 activator: -0.1; GPR151 activ: -1.5; TEAD-YAP block: 39.5*

What do the screens show for `COc1ccc(-c2cnc3ccc(NC4CCC(O)CC4)nn23)cn1` (stereo unspecified)?
MITF primary: -13.0; FBW7 activator: 0.0; GPR151 activ: 1.9; TEAD-YAP block: 35.9*

How did COCC(C)NC(=O)C1CC(c2cccc(OC)c2)=NO1 (stereo unspecified) do in these assays?
MITF primary: -6.3; FBW7 activator: -0.1; GPR151 activ: 0.8; TEAD-YAP block: -6.5

What do the screens show for `Cn1nnnc1SCc1nnc(-c2ccccc2)o1`?
MITF primary: -2.9; FBW7 activator: -0.2; GPR151 activ: 0.9; TEAD-YAP block: -25.1

What do the screens show for `CCOc1ccc(C2Nc3ccc(C(=O)c4ccccc4)cc3NC3=C2C(=O)CCC3)cc1` (stereo unspecified)?
MITF primary: 17.0; FBW7 activator: 0.2; GPR151 activ: 1.6; TEAD-YAP block: 47.4*

How did CC(C)n1nccc1-c1nnc(NC(=O)C(C)(C)Oc2ccc(Cl)cc2)o1 do in these assays?
MITF primary: 31.1; FBW7 activator: -0.8; GPR151 activ: -0.1; TEAD-YAP block: 37.5*

How did N#Cc1ccc(/C=N/NC(=S)NCc2ccccc2)cc1 do in these assays?
MITF primary: 8.3; FBW7 activator: 0.1; GPR151 activ: 0.3; TEAD-YAP block: 3.2

How did O=C(COc1ccccc1Cl)Nc1nccs1 do in these assays?
MITF primary: 19.2; FBW7 activator: 0.2; GPR151 activ: -10.8; TEAD-YAP block: 91.1*

What do the screens show for `CCN(C(=O)c1ccco1)c1nc2c(s1)CCc1oc(C)cc1-2`?
MITF primary: -1.6; FBW7 activator: 0.2; GPR151 activ: -1.0; TEAD-YAP block: 2.8

Results for Cc1cc2nc3c(nc2cc1C)-c1ccccc1C3=O ?
MITF primary: 1.8; FBW7 activator: 0.0; GPR151 activ: -0.6; TEAD-YAP block: 33.3*

What do the screens show for `O=C(NC(=S)NNC(=O)c1cc2ccccc2cc1O)c1ccco1`?
MITF primary: 14.5; FBW7 activator: -0.4; GPR151 activ: -0.6; TEAD-YAP block: 34.5*

What do the screens show for `NCC(=O)N1CCC(C(=O)Nc2nc3ccc(-c4ccncc4)cc3s2)CC1`?
MITF primary: 8.4; FBW7 activator: -0.8; GPR151 activ: 0.5; TEAD-YAP block: 37.9*

Results for Nc1cc(C(=O)c2ccc(O)c(N)c2)ccc1O ?
MITF primary: 20.4; FBW7 activator: -0.1; GPR151 activ: 0.2; TEAD-YAP block: -4.1

Results for COc1cc(C2CC(=O)c3c([nH]c(C(=O)OCCOC(C)C)c3C)C2)cc(OC)c1OC (stereo unspecified) ?
MITF primary: 3.6; FBW7 activator: -0.2; GPR151 activ: 1.7; TEAD-YAP block: 66.3*

How did Cc1ccc(OCC(=O)Nc2nnc(SCC(=O)c3ccccc3)s2)cc1 do in these assays?
MITF primary: -12.3; FBW7 activator: -0.1; GPR151 activ: -0.2; TEAD-YAP block: -6.4

What do the screens show for `CCCOc1ccc(/C(O)=C2/C(=O)C(=O)N(CCN(C)C)C2c2ccc(F)cc2)c(C)c1` (stereo unspecified)?
MITF primary: 11.4; FBW7 activator: 0.8; GPR151 activ: -0.6; TEAD-YAP block: 8.5

How did COc1ccc(-c2nc3ccc(C(=O)NC4CCN(Cc5ccccc5)CC4)cc3s2)cc1 do in these assays?
MITF primary: 12.7; FBW7 activator: 0.1; GPR151 activ: 0.3; TEAD-YAP block: 6.6

What do the screens show for `CCc1ccc(C2C(C#N)=C(N)N(c3ccc(OC)cc3)C3=C2C(=O)CC(C)(C)C3)cc1` (stereo unspecified)?
MITF primary: 1.8; FBW7 activator: 0.0; GPR151 activ: 1.6; TEAD-YAP block: -13.5

How did OCc1ccc(-c2cnc3ccc(NCc4ccc(F)cc4)nn23)cc1 do in these assays?
MITF primary: 7.3; FBW7 activator: 0.0; GPR151 activ: -0.8; TEAD-YAP block: 25.1

How did CCOc1ccc(S(=O)(=O)N2CC3(C)CC2CC(C)(C)C3)cc1 (stereo unspecified) do in these assays?
MITF primary: -10.1; FBW7 activator: -0.2; GPR151 activ: -0.7; TEAD-YAP block: -6.9

Results for CC(=O)Nc1c(Cl)c(Cl)c(NC(C)=O)c2n[nH]nc12 ?
MITF primary: 10.4; FBW7 activator: 0.0; GPR151 activ: -0.3; TEAD-YAP block: 2.7

How did COc1cc2nc(Nc3nc4ccccc4n3C)nc(NCc3cccc(C(F)(F)F)c3)c2cc1OC do in these assays?
MITF primary: 4.3; FBW7 activator: -0.2; GPR151 activ: 1.6; TEAD-YAP block: 38.8*

Results for Cc1cc(NC(=O)Cc2ccccc2)ccc1-c1cc2ccccc2oc1=O ?
MITF primary: -4.6; FBW7 activator: -0.1; GPR151 activ: -0.5; TEAD-YAP block: 54.0*

How did COc1ccc2c(c1)COC1(CCN(C(=O)CC(C)CC(=O)O)CC1)O2 (stereo unspecified) do in these assays?
MITF primary: -5.2; FBW7 activator: -0.2; GPR151 activ: -0.1; TEAD-YAP block: -9.3

Assay outcomes as filed in PubChem BioAssay.
